From PubChem BioAssay (NCATS)
Inconclusive results are not listed. A number with no mark means an inactive call. Active and inactive are the calls of the source. Calls come from the whole dose curve; as a rule, active = well fitted curve in the direction sought with a large enough effect; inconclusive = small, poorly fitted or top-dose-only effect, or another doubt; inactive = no such curve, though single readings can be large or run the other way.

test: qHTS Assay for Identifying Gametocytocidal Compounds (AID 743244);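 for max response: actives lower the fluorescent signal which means gametocytes are killed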; conditions: P. falciparum 3D7 stage III-V gametocytes, alamarBlue, 72 h; max response: hits give low values
From the text: Malaria cases and deaths have dropped 50% in 29 countries since 2000 due to the combined effects of long-lasting insecticidal bednets, indoor residual spraying, and artemisinin-based combination therapies (ACTs). This success has raised hopes for malaria eradication and consequently stimulated interest in developing new reagents that block gametocyte transmission such as novel and safe gametocytocidal drugs. However, previous drug development efforts have focused primarily on the asexual parasites that cause symptoms, but not malaria transmission. Consequently, patients can remain infectious for weeks after the clearance of asexual parasites and clinical symptoms. To be transmitted from person to person via a mosquito, the parasites must switch from asexual to sexual development and produce male and female gametocytes. Malaria gametocytes consist of five stages (I, II, III, IV and V). The late stage gametocytes (III, IV and V) are difficult to be cultured in vitro and the long lifespan of mature gametocytes allows them being transmitted from host to mosquitoes unless they are completely eliminated by gametocytocidal agents. To identify gametocytocidal compounds which are capable of killing late stage P. falciparum gametocytes, a high throughput gametocyte viability assay was employed. This assay uses oxidoreduction indicator, alamarBlue, as a general measure of metabolic activity of gametocytes. Within live cells, the nonfluorescent resazurin is reduced to resorufin, a bright red fluorescence dye. Fluorescence decreases upon treatment of gametocytocidal compounds. P. falciparum gametocyte (3D7 strain) was used in this study.
The 1536-well gametocycidal viability assay was based on the previous method of Tanaka et al. Stage III-V gametocytes were tested against three compound libraries, including 4265 compounds from NCGC pharmaceutical collection, 400 from Malaria Box library, and 550 from an internal collection of kinase inhibitors. Briefly, 2.5 ul/well incomplete medium was dispensed into each well of 1,536-well plates using the Multidrop Combi followed by 23 nl compound transferring using the NX-TR Pintool (WAKO Scientific Solutions, San Diego, CA). Then, 2.5 ul/well of gametocytes was dispensed with a seeding density of 20,000 cells/well using the Multidrop Combi. The assay plates were incubated for 72 h at 37C with 5% CO2. After addition of 5 ul/well of 2X AlamarBlue dye (Life Technologies, cat. no. DAL1100), the plates were incubated for 24 h at 37C with 5% CO2 and then were read in a fluorescence detection mode (Ex = 525 nm, Em = 598 nm) on a ViewLux plate reader (PerkinElmer).
% is set by controls: 0 for no effect and ±100 for the full control effect; potency is the fitted concentration of half-maximal effect.

Going from `Cc1csc(-c2nnc(Nc3ccc(Oc4ncccc4-c4ccnc(N)n4)cc3)c3ccccc23)c1` to `CNC(=O)c1cc(COc2nnc(Nc3ccc(Cl)cc3)c3ccoc23)ccn1`, the max response rises from 10.6% to 13%.

Compared with `COc1cc2c(cc1OC)CC(=O)N(CCCN(C)C[C@H]1Cc3cc(OC)c(OC)cc31)CC2`, `COc1cccc(OC)c1-c1cc(C(=O)NC2(C(=O)O)C3CC4CC(C3)CC2C4)nn1-c1ccnc2cc(Cl)ccc12` (stereo not given) is higher in max response: -6.61% for the first, 42.4% for the second.

Compared with `OCCn1cc(-c2ccc3c(c2)CCC3=NO)c(-c2ccncc2)n1`, `Cn1cc(-c2ccc3nnc(Sc4ccc5ncccc5c4)n3n2)cn1` is lower in max response: 8.08% for the first, -16.9% for the second.

Going from `N#CC(c1ccc(Cl)cc1)c1c(Cl)cc(-n2ncc(=O)[nH]c2=O)cc1Cl` (stereo not given) to `COc1ccc(-c2nc3ccc(C4=NNC(=O)CC4C)cc3[nH]2)cc1` (stereo not given), the max response rises from -5.57% to 13.2%.

Going from `CC1=C[C@@H]2[C@@H]([C@@H](O)C[C@@]3(C)[C@H]2C[C@@H](C)[C@]3(O)C(=O)CO)[C@@]2(C)Cc3cnn(-c4ccccc4)c3C=C12` to `CC(C)n1c(C=C[C@H](O)C[C@H](O)CC(=O)O)c(-c2ccc(F)cc2)c2ccccc21`, the max response rises from -28.3% to -4.13%.

Compared with `CCC=CC[C@H]1C(=O)CC[C@@H]1CC(=O)OC`, `CC[C@H](C)C(=O)O[C@H]1C[C@H](O)C=C2C=C[C@H](C)[C@H](CC[C@@H](O)C[C@@H](O)CC(=O)O)[C@H]21` is lower in max response: 12% for the first, -1.33% for the second.

First: O=C(Nc1ccc(OC(F)(F)F)cc1)c1sccc1NCc1ccnc2ccccc12
Second: Cc1c(C(=O)Nc2ccc(N3C[C@@H](C)O[C@@H](C)C3)nc2)cccc1-c1ccc(OC(F)(F)F)cc1
The max response of the first is higher: 8.87% for the first, 0.51% for the second.

Going from `CC(C)CN(C[C@@H](O)[C@H](Cc1ccccc1)NC(=O)O[C@H]1CO[C@H]2OCC[C@H]21)S(=O)(=O)c1ccc(N)cc1` to `CC(C)C[C@H](NC(=O)c1cc2ccccc2s1)C(=O)N1CCN(C(=O)[C@H](CO)NS(=O)(=O)c2ccc(Cl)cc2Cl)CC1`, the max response rises from -5.35% to 4.85%.

First: CCCCCCCCCCCCCC(=O)N[C@H](CO)[C@H](O)c1ccc([N+](=O)[O-])cc1
Second: CCCCOCCOc1nc(-c2ccc(C(=O)O)c(F)c2)sc1C
The max response of the first is lower: -2.76% for the first, 43.8% for the second.

Compared with `NS(=O)(=O)c1cc(Cl)c(Cl)c(S(N)(=O)=O)c1`, `COc1nc(C)cnc1NS(=O)(=O)c1cccnc1-c1ccc(-c2nnco2)cc1` is higher in max response: -4.73% for the first, 18.4% for the second.

Going from `O=C(O)Cc1cccc(OCCCN(Cc2cccc(C(F)(F)F)c2Cl)CC(c2ccccc2)c2ccccc2)c1` to `O=C(Nc1cccc2c(=O)cc(-c3nn[nH]n3)oc12)c1ccc(OCCCCc2ccccc2)cc1`, the max response rises from 0.38% to 38.4%.

Going from `COC(=O)Nc1ccc(-c2nc(N3CCOCC3)c3cnn(C4CCN(C(=O)OC)CC4)c3n2)cc1` to `O=C(Nc1cccc(Cl)c1)Nc1ncc(CCNc2ncnc3ccsc23)s1`, the max response falls from 6.16% to 5.02%.

Compared with `NC(=O)c1ccc(N(C(N)=O)c2c(F)cccc2F)nc1-c1ccc(F)cc1F`, `O=C1C(CCC(O)c2ccc(F)cc2)C(c2ccc(O)cc2)N1c1ccc(F)cc1` (stereo not given) is lower in max response: 15.2% for the first, 8.66% for the second.

First: CC(O)=C(C#N)C(=O)Nc1ccc(C(F)(F)F)cc1
Second: COc1ccnc(CS(=O)c2nc3ccc(OC(F)F)cc3[nH]2)c1OC (stereo not given)
The max response of the first is higher: 27.1% for the first, 7.9% for the second.

Compared with `CN1C(=O)C(Cc2c[nH]c3ccccc23)NC1=S` (stereo not given), `CC(C)(C)c1[nH]cnc1C=c1[nH]c(=O)c(=Cc2ccccc2)[nH]c1=O` is lower in max response: 15.9% for the first, -26.5% for the second.

`O=C(O)c1nc(=O)[nH]c(=O)[nH]1` showed a max response of 15.4%.

For `CCCCN(CCCC)CC(O)c1cc(Cl)cc2c1-c1ccc(Cl)cc1C2=Cc1ccc(Cl)cc1` (stereo not given), the Potency was 0.059 µM (active).
In the case of `CN(C)CCCNC(=O)c1ccc(-c2cc(O)c3ncccc3c2)cc1`, the Potency is reported as 2.96 µM (active).
For `Nc1ccc(-c2ccc3ncc4ccc(=O)n(-c5cccc(C(F)(F)F)c5)c4c3c2)cn1`, the Potency was 0.027 µM (active).
With `CCC(=O)N1CCN(c2ccc(-n3c(=O)ccc4cnc5ccc(-c6cnc7ccccc7c6)cc5c43)cc2C(F)(F)F)CC1` the Potency was 5.26 µM (active).
With `Cc1cccc(Nc2nc(N[C@@H]3CCCC[C@H]3N)ncc2C(N)=O)c1` the Potency was 9.35 µM (active).
For `COc1c(C)cnc(Cn2cnc3c(Cl)nc(N)nc32)c1C`, the Potency was 23.5 µM (active).
For `Cc1ccc(C(=O)N(CCCN)[C@@H](c2nc3cc(Cl)ccc3c(=O)n2Cc2ccccc2)C(C)C)cc1`, the Potency was 18.7 µM (active).
In the case of `Clc1ccc(COC(Cn2ccnc2)c2ccc(Cl)cc2Cl)c(Cl)c1` (stereo not given), the Potency is reported as 4.48 µM (active).
For `CCNC(=O)c1noc(-c2cc(C(C)C)c(O)cc2O)c1-c1ccc(CN2CCOCC2)cc1`, the Potency was 0.0469 µM (active).
